Reference: PubChem BioAssay (Tox21)
Inconclusive results are not listed. A structure can be active in one record and inactive in another. The source made the active and inactive calls. Calls follow the shape of the full dose curve.

biological target: Muscarinic acetylcholine receptor M1 (Homo sapiens) (UniProt P11229); experiment: Cholinergic receptor muscarinic 1 (CHRM1) small molecule antagonists, cell-based qHTS assay (AID 1963588); conditions: CHRM1-CHO antagonist mode, calcium flux fluorescence; series mostly up to 61.5 µM; activity, negative = inhibition: at the top concentration; also: nearly all actives have a fitted effect of over 40% in size
Description: National Center for Advancing Translational Sciences [NCATS]
Division of Preclinical Innovation [DPI]
U.S. Environmental Protection Agency [EPA]
National Institutes of Environmental Health Sciences [NIEHS]
National Toxicology Program [NTP]
U.S. Food and Drug Administration [FDA]
The CHRM1 is a muscarinic receptor. This receptor plays a crucial role in learning and memory processes and has long been identified as a promising therapeutic target for the improvement of cognitive decline in Alzheimer's disease (AD). The CHRM1-CHO cell line stably expressing human muscarinic acetylcholine receptor M1 (CHRM1) can be used for screening agonists and antagonists of interactions between CHRM1 and its ligands. The CHRM1-CHO Calcium Flux Assay is a homogeneous fluorescence-based assay for detecting the intracellular calcium level using FDSS kinetic plate reader system.
Tox21 Assay Protocol Summary:
CHRM1-CHO cells were dispensed at 1000 cells/3uL/well in 1536-well black-clear bottom plates using a Multidrop Dispenser. After the assay plates were incubated at a 37 C/5% CO2 incubator for 18 h, 3 uL of Dye Loading Buffer was transferred to the assay plate by a Flying Reagent Dispenser. The assay plates were incubated at 37 C for 1h. For antagonist mode, 23 nL of compounds dissolved in DMSO, positive controls or DMSO only was transferred to the assay plate by a pin tool. After 5 min incubation at room temperature, 1.5 uL of acetylcholine at 50nM was added to each well. The fluorescence intensity in the plates was measured using FDSS 7000EX kinetic plate reader for 3 min at 1 sec intervals. Each test compound was measured at 15 concentrations in three independent runs.
% is scaled to controls: 0 for no effect and ±100 for the full control effect; potency is read from the fitted curve at half-maximal effect.

Sequence of Muscarinic acetylcholine receptor M1 (Homo sapiens) (P11229 whole entry, looked up): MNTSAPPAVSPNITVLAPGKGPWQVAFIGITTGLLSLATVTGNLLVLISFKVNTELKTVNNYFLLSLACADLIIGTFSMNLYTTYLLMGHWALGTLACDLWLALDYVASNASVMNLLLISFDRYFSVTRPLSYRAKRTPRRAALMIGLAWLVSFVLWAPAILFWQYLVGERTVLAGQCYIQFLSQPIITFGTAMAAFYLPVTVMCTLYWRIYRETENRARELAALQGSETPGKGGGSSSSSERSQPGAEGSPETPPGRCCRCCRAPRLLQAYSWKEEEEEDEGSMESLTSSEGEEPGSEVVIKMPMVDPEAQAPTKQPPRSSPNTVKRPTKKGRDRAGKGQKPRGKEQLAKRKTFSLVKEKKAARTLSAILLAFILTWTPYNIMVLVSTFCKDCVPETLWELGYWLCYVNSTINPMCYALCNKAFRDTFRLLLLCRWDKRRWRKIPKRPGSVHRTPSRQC

SMILES | activity, negative = inhibition | Potency
CCCCCCCCCCOC(=O)c1ccccc1C(=O)OCCCCCCCCCC | 12.4% (inactive) | –
CCOC(=O)CP(=O)(OCC)OCC | 2.09% (inactive) | –
N#CCCC#N | -67% (inactive) | –
Cc1coc2c1CCC(C)C2 (stereo not given) | 3.37% (inactive) | –
C[C@]1(O)CC[C@H]2[C@@H]3CCC4=CC(=O)CC[C@]4(C)[C@@]3(F)[C@@H](O)C[C@@]21C | -15.5% (inactive) | –
CCCC(C)(COC(N)=O)COC(N)=O | – | 19.9 nM (active)
CCCCON=O | -8.06% (inactive) | –
CC[N+]1(CC)CCC(OC(=O)C(O)(c2ccccc2)c2ccccc2)C1 (stereo not given) | – | 2.3 nM (active)
O=C(O)C(F)(F)C(F)(F)C(F)(F)C(F)(F)C(F)(F)C(F)(F)C(F)(F)F | – | inactive
O=C=NC1CCCCC1 | -5.17% (inactive) | –
COC(=O)c1ccc(CBr)cc1 | -0.156% (inactive) | –
Oc1c(Cl)c(Cl)c(Cl)c(Cl)c1Cl | – | inactive
CC(=O)C(Cl)Cl | 3.64% (inactive) | –
O=[N+]([O-])c1cccc(O)c1 | -3.12% (inactive) | –
Nn1cnnc1 | – | inactive
Cc1cccc(N=Nc2ccc(N(C)C)cc2)c1 | – | inactive
Clc1ccc(C(c2ccccc2Cl)C(Cl)(Cl)Cl)cc1 (stereo not given) | – | inactive
CCCCCCI | 15.5% (inactive) | –
O=[N+]([O-])c1ccccc1-c1ccccc1 | -1.98% (inactive) | –
CCCCC(CC)COC(=O)Cl (stereo not given) | – | inactive

SMILES | activity, negative = inhibition | Potency
CCC(C)(CC)c1cc(NC(=O)c2c(OC)cccc2OC)on1 | – | inactive
O=C(O)CF | – | inactive
COc1ccc(C=O)cc1 | – | inactive
CCC(C)C(C)(COC(N)=O)COC(N)=O (stereo not given) | 18.7% [at 28.3 µM] (inactive) | –
COC(=O)c1c(C(F)F)nc(C(F)(F)F)c(C2=NCCS2)c1CC(C)C | -15.3% (inactive) | –
Clc1cccc(C(Cl)(Cl)Cl)n1 | – | inactive
O=Cc1ccc(Cl)cc1Cl | -0.928% (inactive) | –
O=C(NC(=O)c1ccccc1Cl)Nc1ccc(OC(F)(F)F)cc1 | -13.3% (inactive) | –
Clc1ccccc1-c1nnc(-c2ccccc2Cl)nn1 | – | inactive
OCC(Cl)CCl (stereo not given) | 3.63% (inactive) | –
O=C(NCc1cccnc1)Nc1ccc([N+](=O)[O-])cc1 | -13.3% (inactive) | –
c1ccc(P(c2ccccc2)c2ccccc2)cc1 | – | inactive
[O-][Cl+]O | -9.12% (inactive) | –
CCOP(=S)(OCC)Oc1cc(C)nc(C(C)C)n1 | – | inactive
CCC12COCN1COC2 | – | inactive
CC(C)OC(=O)Nc1cccc(Cl)c1 | -3.56% (inactive) | –
O=C(O)Cc1ccccc1 | – | 266 nM (active) and inactive
O=NN1CCCC1 | – | inactive
COc1nc(C)nc(NC(=O)NS(=O)(=O)c2ccccc2Cl)n1 | -1.13% (inactive) | –
O=C([O-])c1ccccn1.O=C([O-])c1ccccn1.O=C([O-])c1ccccn1.[Cr+3] | 1.8% (inactive) | –
